# Reference: PubChem BioAssay AID1159580 (chemical genetic matrix, 2015)
# Several values for one entry are separate records, joined by “and”; a condition that tells them apart may be missing. Identical values can stand only once. In all, about 5,500 compounds went through this assay and about 2,000 (36%) were called active. Not shown: some 18% with an inconclusive outcome. This is one part of the list. Unmarked numbers belong to inactive results. No stated cut-off is given here; in the data, active means normalized growth mostly below about 0.91 (no sharp cut-off); inconclusive means no clear call, values can overlap the other calls; inactive means mostly above about 0.92.
# Assay: chemical genetic growth profiling, strain panel (AID 1159580);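 further: tested at 20 µM; growth read once vehicle control cultures reached saturation at 30 °C; 1 = growth at the plate median or of vehicle wells; lower values mean less growth of the strain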
# Settings: growth OD
# [1] = S. cerevisiae deletion strains, locus YBR229C, strain ROT2, active compounds read low
# [2] = S. cerevisiae deletion strains, locus YDL101C, strain DUN1, active compounds read low
# [3] = S. cerevisiae deletion strains, locus YDR150W, strain NUM1, active compounds read low
# [4] = S. cerevisiae deletion strains, locus YEL061C, strain CIN8, active compounds read low
# [5] = S. cerevisiae deletion strains, locus YGR078C, strain PAC10, active compounds read low
# [6] = S. cerevisiae deletion strains, locus YHR030C, strain SLT2, active compounds read low
# [7] = S. cerevisiae deletion strains, locus YJR043C, strain POL32, active compounds read low
# [8] = S. cerevisiae deletion strains, locus YJR075W, strain HOC1, active compounds read low
# [9] = S. cerevisiae deletion strains, locus YKL190W, strain CNB1, active compounds read low
# [10] = S. cerevisiae deletion strains, locus YLR039C, strain RIC1, active compounds read low
# [11] = S. cerevisiae deletion strains, locus YLR262C, strain YPT6, active compounds read low
# [12] = S. cerevisiae deletion strains, locus YMR263W, strain SAP30, active compounds read low
# [13] = S. cerevisiae deletion strains, locus YNL128W, strain TEP1, active compounds read low
# [14] = S. cerevisiae deletion strains, locus YNL322C, strain KRE1, active compounds read low
# [15] = S. cerevisiae deletion strains, locus YPL055C, strain LGE1, active compounds read low
# [16] = S. cerevisiae deletion strains, locus YPL241C, strain CIN2, active compounds read low
compound,measurement,setting,value
NCCNC(=O)c1ccc(Cl)cc1,normalized growth,"S. cerevisiae deletion strains, locus YAL040C, strain CLN3, active compounds read low",1.07
same,normalized growth,"S. cerevisiae deletion strains, locus YBR021W, strain FUR4, active compounds read low",0.997
same,normalized growth,[1],0.994
same,normalized growth,"S. cerevisiae deletion strains, locus YCL029C, strain bik1, active compounds read low",0.986
same,normalized growth,"S. cerevisiae deletion strains, locus YCL061C, strain MRC1 (second series), active compounds read low",0.997
same,normalized growth,"S. cerevisiae deletion strains, locus YDL035C, strain GPR1, active compounds read low",0.997
same,normalized growth,"S. cerevisiae deletion strains, locus YDL074C, strain BRE1, active compounds read low",1.05
same,normalized growth,[2],0.994
same,normalized growth,"S. cerevisiae deletion strains, locus YDL134C, strain PPH21, active compounds read low",0.98
same,normalized growth,"S. cerevisiae deletion strains, locus YDL185W, strain tfp1, active compounds read low",0.984
same,normalized growth,"S. cerevisiae deletion strains, locus YDL192W, strain arf1, active compounds read low",0.973
same,normalized growth,"S. cerevisiae deletion strains, locus YDR101C, strain arx1, active compounds read low",1.03
same,normalized growth,[3],0.998 and 0.995
same,normalized growth,"S. cerevisiae deletion strains, locus YDR162C, strain NBP2, active compounds read low",0.984
same,normalized growth,"S. cerevisiae deletion strains, locus YDR318W, strain mcm21, active compounds read low",0.987
same,normalized growth,"S. cerevisiae deletion strains, locus YDR363W, strain ESC2, active compounds read low",1.01
same,normalized growth,"S. cerevisiae deletion strains, locus YDR388W, active compounds read low",0.98
same,normalized growth,"S. cerevisiae deletion strains, locus YDR502C, strain sam2, active compounds read low",1
same,normalized growth,[4],0.99
same,normalized growth,"S. cerevisiae deletion strains, locus YER002W, strain NOP16, active compounds read low",1.02
same,normalized growth,"S. cerevisiae deletion strains, locus YER110C, active compounds read low",0.959
same,normalized growth,"S. cerevisiae deletion strains, locus YER155C, strain BEM2, active compounds read low",0.999
same,normalized growth,"S. cerevisiae deletion strains, locus YER167W, strain BCK2, active compounds read low",0.99
same,normalized growth,"S. cerevisiae deletion strains, locus YGL078C, strain dbp3, active compounds read low",0.961
same,normalized growth,"S. cerevisiae deletion strains, locus YGL086W, strain mad1, active compounds read low",1.01
same,normalized growth,"S. cerevisiae deletion strains, locus YGL248W, strain PDE1, active compounds read low",0.996
same,normalized growth,[5],1.03 and 0.988
same,normalized growth,"S. cerevisiae deletion strains, locus YGR135W, strain pre9, active compounds read low",0.948
same,normalized growth,"S. cerevisiae deletion strains, locus YGR252W, strain gcn5, active compounds read low",0.931
same,normalized growth,[6],0.987
same,normalized growth,"S. cerevisiae deletion strains, locus YHR079C, strain IRE1 (second series), active compounds read low",0.991
same,normalized growth,"S. cerevisiae deletion strains, locus YHR094C, strain hxt1, active compounds read low",0.986
same,normalized growth,"S. cerevisiae deletion strains, locus YHR129C, strain ARP1, active compounds read low",0.998
same,normalized growth,"S. cerevisiae deletion strains, locus YHR200W, strain rpn10, active compounds read low",0.983
same,normalized growth,"S. cerevisiae deletion strains, locus YIL066C, strain RNR3, active compounds read low",0.998
same,normalized growth,"S. cerevisiae deletion strains, locus YIL073C, strain SPO22, active compounds read low",0.94
same,normalized growth,"S. cerevisiae deletion strains, locus YIL125W, strain kgd1, active compounds read low",0.988
same,normalized growth,"S. cerevisiae deletion strains, locus YIR030C, strain dcg1, active compounds read low",0.982
same,normalized growth,"S. cerevisiae deletion strains, locus YJL095W, strain BCK1, active compounds read low",1.02
same,normalized growth,"S. cerevisiae deletion strains, locus YJL134W, strain LCB3, active compounds read low",0.991
same,normalized growth,"S. cerevisiae deletion strains, locus YJL168C, strain set2, active compounds read low",0.984
same,normalized growth,"S. cerevisiae deletion strains, locus YJL187C, strain SWE1 (second series), active compounds read low",1
same,normalized growth,[7],1.02
same,normalized growth,[8],0.999
same,normalized growth,"S. cerevisiae deletion strains, locus YKL009W, strain mrt4, active compounds read low",0.969
same,normalized growth,"S. cerevisiae deletion strains, locus YKL068W, active compounds read low",0.989
same,normalized growth,"S. cerevisiae deletion strains, locus YKL085W, strain MDH1 (second series), active compounds read low",1
same,normalized growth,"S. cerevisiae deletion strains, locus YKL085W, strain MDH1, active compounds read low",1
same,normalized growth,[9],0.998
same,normalized growth,"S. cerevisiae deletion strains, locus YKR001C, strain vps1, active compounds read low",0.993
same,normalized growth,[10],1.04
same,normalized growth,"S. cerevisiae deletion strains, locus YLR058C, strain SHM2, active compounds read low",0.988
same,normalized growth,"S. cerevisiae deletion strains, locus YLR102C, strain apc9, active compounds read low",0.976
same,normalized growth,[11],0.996
same,normalized growth,"S. cerevisiae deletion strains, locus YLR268W, strain sec22, active compounds read low",0.992
same,normalized growth,"S. cerevisiae deletion strains, locus YLR330W, strain CHS5, active compounds read low",0.999
same,normalized growth,"S. cerevisiae deletion strains, locus YLR342W, strain FKS1 (second series), active compounds read low",0.984
same,normalized growth,"S. cerevisiae deletion strains, locus YLR371W, strain rom2, active compounds read low",0.991
same,normalized growth,"S. cerevisiae deletion strains, locus YLR418C, strain cdc73, active compounds read low",0.975
same,normalized growth,"S. cerevisiae deletion strains, locus YML016C, strain PPZ1, active compounds read low",0.991
same,normalized growth,"S. cerevisiae deletion strains, locus YML032C, strain rad52, active compounds read low",0.984
same,normalized growth,"S. cerevisiae deletion strains, locus YML124C, strain tub3, active compounds read low",0.99
same,normalized growth,"S. cerevisiae deletion strains, locus YMR078C, strain ctf18, active compounds read low",0.967
same,normalized growth,"S. cerevisiae deletion strains, locus YMR223W, strain ubp8, active compounds read low",0.958
same,normalized growth,[12],1.01 and 0.997
same,normalized growth,"S. cerevisiae deletion strains, locus YMR307W, strain GAS1, active compounds read low",0.984 and 0.965
same,normalized growth,"S. cerevisiae deletion strains, locus YNL067W, strain RPL9B, active compounds read low",1.01
same,normalized growth,[13],0.984 and 0.991
same,normalized growth,"S. cerevisiae deletion strains, locus YNL175C, strain NOP13, active compounds read low",0.99
same,normalized growth,"S. cerevisiae deletion strains, locus YNL197C, strain WHI3, active compounds read low",0.992
same,normalized growth,"S. cerevisiae deletion strains, locus YNL224C, strain SQS1, active compounds read low",0.999
same,normalized growth,"S. cerevisiae deletion strains, locus YNL233W, strain BNI4, active compounds read low",1.02
same,normalized growth,"S. cerevisiae deletion strains, locus YNL250W, strain rad50, active compounds read low",0.942
same,normalized growth,"S. cerevisiae deletion strains, locus YNL271C, strain bni1, active compounds read low",0.983
same,normalized growth,"S. cerevisiae deletion strains, locus YNL298W, strain CLA4, active compounds read low",0.96
same,normalized growth,"S. cerevisiae deletion strains, locus YNL307C, strain MCK1, active compounds read low",0.981
same,normalized growth,[14],1.01
same,normalized growth,"S. cerevisiae deletion strains, locus YNR052C, strain pop2, active compounds read low",0.974
same,normalized growth,"S. cerevisiae deletion strains, locus YOL006C, strain TOP1, active compounds read low",1.08
same,normalized growth,"S. cerevisiae deletion strains, locus YOL012C, strain htz1",1.91
same,normalized growth,"S. cerevisiae deletion strains, locus YOL147C, strain pex11, active compounds read low",0.985
same,normalized growth,"S. cerevisiae deletion strains, locus YOR061W, strain CKA2, active compounds read low",0.992
same,normalized growth,"S. cerevisiae deletion strains, locus YOR069W, strain VPS5, active compounds read low",0.984
same,normalized growth,"S. cerevisiae deletion strains, locus YOR083W, strain WHI5 (second series), active compounds read low",0.99
same,normalized growth,"S. cerevisiae deletion strains, locus YOR136W, strain idh2, active compounds read low",0.993
same,normalized growth,"S. cerevisiae deletion strains, locus YOR144C, strain elg1, active compounds read low",0.983
same,normalized growth,"S. cerevisiae deletion strains, locus YOR184W, strain ser1, active compounds read low",0.968
same,normalized growth,"S. cerevisiae deletion strains, locus YOR316C, strain cot1, active compounds read low",0.981
same,normalized growth,[15],1.01
same,normalized growth,[16],0.997
same,normalized growth,"S. cerevisiae deletion strains, locus YPR119W, strain clb2, active compounds read low",0.977
same,normalized growth,"S. cerevisiae deletion strains, locus YPR141C, strain kar3, active compounds read low",0.978
same,normalized growth,"S. cerevisiae deletion strains, locus YPR163C, strain tif3, active compounds read low",0.987
same,normalized growth,"S. cerevisiae deletion strains, locus YPR167C, strain met16, active compounds read low",0.973
same,normalized growth,"S. cerevisiae deletion strains, strain wtn01, active compounds read low",0.968
same,normalized growth,"S. cerevisiae strains, strain wild type, active compounds read low",0.998
O=C(NCCSCc1ccco1)c1ccc(Cl)cc1,normalized growth,"S. cerevisiae deletion strains, locus YAL013W, strain DEP1, active compounds read low",0.976
same,normalized growth,[1],0.991
same,normalized growth,[2],0.976
same,normalized growth,[3],0.815
same,normalized growth,[4],0.994
same,normalized growth,[5],0.989
same,normalized growth,[6],0.587 (active)
same,normalized growth,"S. cerevisiae deletion strains, locus YHR087W, strain rtc3, active compounds read low",1
same,normalized growth,"S. cerevisiae deletion strains, locus YJL187C, strain SWE1, active compounds read low",1
same,normalized growth,[7],0.975
same,normalized growth,[8],1.05
same,normalized growth,[9],1
same,normalized growth,[10],1.31 [resistant] (active)
same,normalized growth,"S. cerevisiae deletion strains, locus YLR058C, strain SHM2 (second series), active compounds read low",0.96
same,normalized growth,"S. cerevisiae deletion strains, locus YLR085C, strain ARP6, active compounds read low",1
same,normalized growth,[11],1.19 [resistant] (active)
same,normalized growth,"S. cerevisiae deletion strains, locus YML094W, strain GIM5, active compounds read low",0.989
same,normalized growth,"S. cerevisiae deletion strains, locus YMR219W, strain ESC1, active compounds read low",0.98
same,normalized growth,[12],0.981
same,normalized growth,[13],0.983
same,normalized growth,"S. cerevisiae deletion strains, locus YNL153C, strain GIM3, active compounds read low",0.984
same,normalized growth,"S. cerevisiae deletion strains, locus YNL298W, strain CLA4 (second series), active compounds read low",0.968
same,normalized growth,[14],0.988
same,normalized growth,"S. cerevisiae deletion strains, locus YNR030W, strain Alg12, active compounds read low",0.982
same,normalized growth,[15],0.962
same,normalized growth,[16],0.975
same,normalized growth,"S. cerevisiae deletion strains, locus YPR135W, strain CTF4, active compounds read low",1.02
